Test results as given in PubChem BioAssay (NCI).
This is part of a sample that, as a whole, favours compounds with a hit. Of some 79,000 tested, about 15% had one in any assay. Active and inactive are the calls of the source. Rule as the data show it: active = growth inhibition above about 70%; inactive = the rest.

Assays:
[1] = NCI Yeast Anticancer Drug Screen. Data for the rad50 strain (AID 155);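 also: 0% = growth of vehicle-only cultures of the same strain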; details: S. cerevisiae rad50 strain growth inhibition; at 50.0 µM; stronger effect = higher value
Summary of the method: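 Readout: growth inhibition relative to vehicle-treated cultures. Compound exposure was carried out in a genetically defined yeast strain deficient in DNA damage repair.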

[2] = NCI Yeast Anticancer Drug Screen. Data for the mec2-1 strain (AID 157); details: S. cerevisiae mec2-1 strain, at 50.0 µM, stronger effect = higher value
Summary of the method: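 Cells of the genetically defined mec2-1 yeast strain are incubated with test compound. Inhibition of growth is calculated against vehicle-treated controls.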

[3] = NCI Yeast Anticancer Drug Screen. Data for the sgs1 mgt1 strain (AID 161);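 also: 0% = growth of cultures given vehicle only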; details: S. cerevisiae sgs1 mgt1 strain, at 50.0 µM, stronger effect = higher value
Summary of the method: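 Genetically altered yeast, compound exposure, growth inhibition relative to vehicle.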

[4] = NCI Yeast Anticancer Drug Screen. Data for the bub3 strain (AID 167); details: S. cerevisiae bub3 mutant strain, at 50.0 µM, stronger effect = higher value
Summary of the method: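 Readout: yeast growth inhibition, expressed relative to vehicle-only wells. The test organism is a mutant strain from a panel with lesions in DNA repair or checkpoint genes.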

[5] = NCI Yeast Anticancer Drug Screen. Data for the mlh1 rad18 strain (AID 175); details: S. cerevisiae mlh1 rad18 strain growth inhibition; at 50.0 µM; stronger effect = higher value
Summary of the method: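 Compound-treated yeast growth, normalised to vehicle controls. Strain bears defined DNA repair mutations.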

[6] = NCI Yeast Anticancer Drug Screen. Data for the cln2 rad14 strain (AID 165);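 also: 0% = growth equal to vehicle treated cultures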; details: S. cerevisiae cln2 rad14 strain, at 50.0 µM, stronger effect = higher value
Summary of the method: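 The screen exposed genetically defined yeast (cln2 rad14) to test compounds and scored growth inhibition relative to vehicle-treated controls.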

Measured: growth inhibition

COc1cc([N+](=O)[O-])ccc1NC(=O)c1cccc([N+](=O)[O-])c1C(=O)O
inactive: [1] 5% | [2] 20.6% | [3] 42.8% | [4] -16.8% | [5] 24.6%

CC(/C=C/c1ccccc1)=N\NC(=S)N/N=C(C)/C=C/c1ccccc1
inactive: [1] 10.5% | [2] 37.6% | [3] 21.5% | [4] 49.5% | [5] 11.1%

CC(=O)OCC(OC(C)=O)C(OC(C)=O)C(OC(C)=O)C(O)CO (stereo not given)
inactive: [1] -0.55% | [2] 18.8% | [3] 15.4% | [4] 24.6% | [5] -4.45%

Clc1ccc(OCc2nnc3n2N=C(c2ccccc2)CS3)cc1
inactive: [1] 36.5% | [2] 7.1% | [3] 15.9% | [4] 23.5% | [5] 15.9%

N#CCC(=O)N/N=C1/C(=O)N(c2cc(Cl)ccc2Cl)C(=O)C(=O)C1c1nc2ccccc2s1 (stereo not given)
inactive: [1] 42.8% | [2] 27.8% | [3] 38.1% | [4] -0.5% | [5] 51%

CC(=O)Oc1ccc(O)c(C(=O)O)c1
inactive: [1] 1.8% | [2] -7.15% | [3] -4.95% | [4] 0.2% | [5] 17.3%

Fc1ccc2nncc(/C=C/c3ccccn3)c2c1
inactive: [1] 41.8% | [2] -3.55% | [3] 4.2% | [4] 24.2% | [5] 19.4%

CN(C)C(=O)NO
inactive: [1] -32% | [2] -26.1% | [3] -11.8% | [4] -3.3% | [5] -28.4%

Cc1ccc(C2OC2C(=O)c2ccccc2)cc1 (stereo not given)
inactive: [1] 0.05% | [2] 0.25% | [3] -19.5% | [4] -36% | [5] 5.85%

CC(=O)OCCC12CCC(CC1Cl)C2(C)C (stereo not given)
inactive: [1] -1.45% | [2] -9.7% | [3] 9.85% | [4] -3.05% | [5] -3.55%

CCCCCCCCCCC1OCC(CC)([N+](=O)[O-])CO1 (stereo not given)
inactive: [1] 10.2% | [2] -27.9% | [3] 18.3% | [4] 9.25% | [5] -10.6%

COC(=O)c1ccc2c(c1)nnn2C(C)=O
inactive: [1] -9.55% | [2] -12.7% | [3] -7.25% | [4] 1.7% | [5] 4.65%

COc1ccc(C2c3cc4c(cc3OC(O)(CO)C2C(=O)O)OCO4)c(OC)c1OC (stereo not given) (tested in a mixture with another compound)
inactive: [1] 0.2% | [2] -4% | [3] 6% | [4] -18.3% | [5] 9.65%

Cc1nn(-c2ccccc2)c2oc3ccccc3c(=O)c12
inactive: [1] -25.6% | [2] -7.4% | [3] -35.5% | [4] -20.9% | [5] -31.1%

CN(C)C(=S)S(=O)(=O)c1ccc([N+](=O)[O-])cc1
active: [5] 92.3%
inactive: [1] 26.8% | [2] 14.7% | [3] 23.6% | [4] 31.6%

Fc1ccc(F)c(C(Nc2nncs2)Nc2nncs2)c1
inactive: [1] 7.3% | [2] -8.75% | [3] 7.75% | [4] 8.45% | [5] 7.85%

Nc1ccc(CCc2ccc3ccccc3n2)cc1
inactive: [1] 33.2% | [2] -9.25% | [3] 15.9% | [4] -16.2% | [5] 33.5%

CC(=O)Nc1ccc2c(c1)C(=O)c1ccccc1-2
inactive: [1] 64.1% | [2] 16.1% | [3] 30.2% | [4] -16.8% | [5] 31.4%

NC1=NN(c2c(Cl)cc(Cl)cc2Cl)C(=O)C1
inactive: [1] 21.9% | [2] -3.8% | [3] 17.6% | [6] 33.3% | [5] 39.6%

CN(Cc1cnc2nc(N)nc(N)c2n1)c1ccc(C(=O)NC(CCC(=O)NC(CCC(=O)O)C(=O)O)C(=O)O)cc1 (stereo not given)
inactive: [1] 34.7% | [2] 20.6% | [3] 32.8% | [4] 33.5% | [5] 36.2%

CCCCNC(=O)c1c(Cl)c(Cl)c(Cl)c(Cl)c1C(=O)O
inactive: [1] 37.3% | [2] 17.1% | [3] 4.85% | [4] 16.5% | [5] 28.2%

OC(c1ccccc1)C(CN1CCCCC1)c1ccccc1 (stereo not given)
inactive: [1] 3.9% | [2] 2.55% | [3] 24.9% | [4] 4.95% | [5] 15.4%

CCOCc1ccccc1C(O)(c1ccc(OC)cc1)c1ccccc1OC (stereo not given)
inactive: [1] 37.6% | [2] 16.3% | [3] 40.9% | [4] 6.85% | [5] 57.4%

O=C(O)c1ccc(Cl)cc1C(=O)c1ccc(Cl)cc1
inactive: [1] 1.25% | [2] 8.75% | [3] -2.55% | [4] -1.7% | [5] -13.1%

O=C(OCC(Br)C(Br)c1ccccc1)c1ccccc1 (stereo not given)
active: [4] 73.6%
inactive: [1] -13.3% | [2] -12.6% | [3] -2% | [5] -27.6%

CCCC1(C)OCC(C)(C)CO1
inactive: [1] -1.05% | [2] 2.45% | [3] -13.3% | [4] 3.85% | [5] 1.9%

CCOC(=O)CCC(NC(=O)OCc1ccccc1)C(=O)NC(CCC(=O)OCC)C(=O)NC(CCC(=O)OCC)C(=O)NC(CCC(=O)OCC)C(=O)NC(CCC(=O)OCC)C(=O)NC(CCC(=O)OCC)C(=O)NC(CCC(=O)OCC)C(=O)OCC (stereo not given)
inactive: [1] -23.8% | [2] -16.5% | [3] -10.2% | [4] -10.7% | [5] 2.2%

NC(=S)c1ccc[n+]([O-])c1
inactive: [1] 15.6% | [2] 10.1% | [3] 20.2% | [4] 6.9% | [5] 6.85%

CC(=O)CC(=O)ON(C)C(C)=O
inactive: [1] -8.85% | [2] 19.2% | [3] -15.8% | [4] -14.3% | [5] -11.6%

O=C1CCCc2[nH]c3ccc(Cl)cc3c21
inactive: [1] -1.9% | [2] 0.3% | [3] -10.9% | [4] -14.2% | [5] 12.9%

CC(=O)CCCO
inactive: [1] -1.6% | [2] -5.75% | [3] -0.8% | [4] 19.1% | [5] -0.9%

CCOC(=O)NN(C(=O)OCC)C(C(=O)c1ccccc1)N(NC(=O)OCC)C(=O)OCC
inactive: [1] 27.6% | [2] 9.9% | [3] 16.9% | [4] 20.9% | [5] 22.4%

C=CCc1ccc(OC(=O)Nc2cccc(OC)c2)c(OC)c1
active: [1] 74.5% | [2] 86.8% | [3] 73.9%
inactive: [4] 53.9% | [5] 68.8%

C/C(=N/NC(=S)Nc1cccc(Cl)c1)c1cccc(/C(C)=N\NC(=S)Nc2cccc(Cl)c2)n1
inactive: [1] 47% | [2] 46% | [3] 62.6% | [4] 62.4% | [5] 56.9%

CC[N+](C)(CC)CCOC(=O)C(c1ccccc1)C(O)C1CCCCC1 (stereo not given)
inactive: [1] 29.8% | [2] -5.45% | [3] 3.8% | [4] -0.3% | [5] 8.75%

CC(=O)Nc1ccc(S(=O)(=O)CCN2C(=O)c3ccccc3C2=O)cc1
inactive: [1] -4.55% | [2] -8.85% | [3] 12.3% | [4] 4.35% | [5] -16.8%

CC/C(=N/NC(=O)NN)c1ccc(Cl)cc1
inactive: [1] -2.2% | [2] 14.3% | [3] -1.2% | [4] 22.6% | [5] 17.6%

COc1ccc2c(ccc3nc(C)[nH]c(=O)c32)c1
inactive: [1] 5.3% | [2] -5.35% | [3] 2.95% | [4] -10.6% | [5] -6.3%

CSc1nc2cc(C)c(C)cc2[nH]1
inactive: [1] -5.1% | [2] -3.1% | [3] 27.8% | [4] 15.1% | [5] -6.85%

COC(=O)c1s/c(=N\C(=S)N(C)C)n(-c2ccccc2)c1C(=O)OC
inactive: [1] 5.3% | [2] 20.2% | [3] -0.1% | [4] -8.85% | [5] 11.2%

COc1cc2c(cc1OC)C(=O)C1(C2)[C@H](c2ccccc2)C2C(=O)c3cc(OC)c(OC)cc3C2[C@H]1c1ccccc1 (stereo not given in full)
inactive: [1] -2.5% | [2] 3.25% | [6] 17.6% | [4] 46% | [5] 23.1%

CCC(C)C1CCCCC1 (stereo not given)
inactive: [1] -13% | [2] -15.9% | [6] 3.85% | [4] -12.8% | [5] 0.75%

O=C(O)c1c(O)ccc(O)c1C(=O)O
inactive: [1] -38.5% | [2] -30.8% | [6] -21.1% | [4] -8.8% | [5] -11.2%

Cc1cccc(C(O)c2ccccn2)c1O (stereo not given)
inactive: [1] -3.85% | [2] -4.45% | [6] -4.45% | [4] -3.8% | [5] 3.1%

CC(O)CNC(=O)Nc1ccccc1 (stereo not given)
inactive: [1] -26.9% | [2] -26.8% | [6] -5.25% | [4] 3.95% | [5] -17.6%

NC(=O)Cn1c(=O)[nH]c(=O)c2[nH]cnc21
inactive: [1] -16.9% | [2] -2.1% | [6] 5.4% | [4] -0.4% | [5] 6.85%
